Several values for one entry are separate records, joined by “and”; a condition that tells them apart may be missing. Equal entries are not always repeated. Records with an inconclusive call do not appear. More than one record can exist for a structure, and the calls need not agree. Activity calls are given as the source filed them. Unless noted, calls follow the shape of the dose curve; as a rule, active = well fitted curve in the direction sought with a large enough effect; inconclusive = small, poorly fitted or top-dose-only effect, or another doubt; inactive = no such curve, though single readings can be large; an effect the other way counts as inactive or inconclusive.
Tests used:
SKOV3 = assay: Primary qHTS to identify gynecologic anti-cancer compounds using libraries of approved drugs and bioactive compounds (AID 1345084); settings: Gynecologic cancer cell panel viability, ATPlite luminescence, 48 h; series mostly up to 57.5 µM; also: nearly all actives have a fitted effect of over 55% in size; also: potency is read from the fitted curve at half-maximal effect
Method in brief: (§1)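 Cells, 1,000 per well, were allowed to settle for 16 h at 37 C before compound addition. Five concentrations were tested for 48 h, and viability was read by ATPlite luminescence after 15 min at room temperature.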

Tov-21-G = assay: as above; settings: Gynecologic cancer cell panel viability, ATPlite luminescence, 48 h; series mostly up to 57.5 µM
Method in brief: as §1

Tov112D = assay: as above; settings: Gynecologic cancer cell panel viability, ATPlite luminescence, 48 h; series mostly up to 57.5 µM
Method in brief: as §1

[1] = Drug repurposing screens with cells derived from glioblastoma tumor samples (AID 1345199); settings: GBM patient neurospheres viability, ATP luminescence, 48 h; Potency: tumour line A unless noted; series mostly up to 45.9 µM; also: % is scaled to controls: 0 for no effect and ±100 for the full control effect; nearly all actives have a fitted effect of over 40% in size
Method in brief: (§2)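 Primary testing used CD133+ neurospheres from four GBM patients, seven concentrations, 48 h exposure and ATP-based viability; confirmation added three slower-growing patient lines.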

astro = assay: as above; settings: viability, ATP luminescence, 48 h; series mostly up to 45.9 µM
Method in brief: as §2

[2] = target: Nuclear receptor subfamily 1 group I member 2 (Rattus norvegicus) (UniProt Q9R1A7); assay: qHTS assay for small molecule activators of the rat pregnane X receptor (rPXR) signaling pathway (AID 651751; call rule not given here; also: 0% is about no effect); settings: rPXR reporter cells, luciferase (One-Glo), 24 h
[3] = qHTS assay to identify inhibitors of the type 1 interferon - major histocompatibility complex class I in skeletal muscle: Counter screen cell viability and HiBit confirmation (AID 1347412); settings: iHSKM muscle cells + IFN-b, HiBiT or CellTiter-Glo, 24 h; for activity change, negative = inhibition: at 45.9 µM (top of the series); also: potency is read from the fitted curve at half-maximal effect; as to activity change, negative = inhibition: % is scaled to controls: 0 for no effect and ±100 for the full control effect; as to all read-outs here: nearly all actives have a fitted effect of over 60% in size
Method in brief: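 HLA-B*08:01–HiBiT knock-in immortalized human myoblasts (C25cl48) stimulated with 4.0 ng/ml human IFN-beta and dosed with compound in a 12-point 1:3 titration (top final 46 uM). After 24 hrs at 37 C, HiBiT lytic luminescence or CellTiter Glo ATP read out.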

Sequence of Nuclear receptor subfamily 1 group I member 2 (Rattus norvegicus) (Q9R1A7 whole entry, looked up): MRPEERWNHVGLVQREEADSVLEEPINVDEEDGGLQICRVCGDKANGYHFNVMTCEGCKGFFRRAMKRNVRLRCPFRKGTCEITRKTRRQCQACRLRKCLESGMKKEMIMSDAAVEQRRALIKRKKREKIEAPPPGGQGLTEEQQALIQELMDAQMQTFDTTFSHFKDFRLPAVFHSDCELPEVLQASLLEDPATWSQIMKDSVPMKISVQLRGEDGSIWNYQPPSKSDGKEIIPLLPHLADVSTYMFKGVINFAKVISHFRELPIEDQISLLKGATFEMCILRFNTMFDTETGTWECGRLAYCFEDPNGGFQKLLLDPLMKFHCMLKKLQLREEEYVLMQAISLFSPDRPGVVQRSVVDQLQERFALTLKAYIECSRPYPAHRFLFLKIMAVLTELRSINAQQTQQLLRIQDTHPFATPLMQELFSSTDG

Oc1ccc2c3c1O[C@H]1[C@@H](O)C=C[C@H]4[C@@H](C2)NCC[C@@]341
inactive: Potency (SKOV3) | Potency (Tov-21-G) | Potency (Tov112D) | Potency [1] | Potency (astro)

COC1=C[C@@H]2[C@@H]3Cc4ccc(OC)c(O)c4[C@]2(CCN3C)CC1=O
inactive: Potency (SKOV3) | Potency (Tov-21-G) | Potency (Tov112D)

CN1CCN(c2ccc([N+](=O)[O-])c3no[n+]([O-])c23)CC1
inactive: Potency (SKOV3) | Potency (Tov-21-G) | Potency (Tov112D)

Cc1c(C(=O)Nc2cccc(C(F)(F)F)c2)cc(-c2ccccc2)n1CCCN1CCOCC1
inactive: Potency (SKOV3) | Potency (Tov-21-G) | Potency (Tov112D)

CS(=O)(=O)c1ccc(C(=O)C2C(=O)CCCC2=O)c([N+](=O)[O-])c1
inactive: Potency (SKOV3) | Potency (Tov-21-G) | Potency (Tov112D) | Potency [1] | Potency (astro) | max response [2] 1.13%

CC1=C(C(=O)O)N2C(=O)[C@@H](N)[C@H]2SC1
inactive: Potency (SKOV3) | Potency (Tov-21-G) | Potency (Tov112D)

Cc1ccccc1-n1c(Cn2cnc3c(N)ncnc32)nc2cccc(C)c2c1=O
inactive: Potency (SKOV3) | Potency (Tov-21-G) | Potency (Tov112D)

CCO/N=C(\CC)C1=C(O)CC(c2c(C)cc(C)cc2C)CC1=O (centres undefined)
inactive: Potency (SKOV3) | Potency (Tov-21-G) | Potency (Tov112D) | Potency [1] | Potency (astro)

S=C(NC1CCCCC1)N1CCC(c2cnc[nH]2)CC1
inactive: Potency (SKOV3) | Potency (Tov-21-G) | Potency (Tov112D)

CN[C@@H](C)[C@H](O)c1ccccc1
inactive: Potency (SKOV3) | Potency (Tov-21-G) | Potency (Tov112D) | Potency [1] | Potency (astro)

O=C(Oc1ccc([N+](=O)[O-])cc1)N1CCN(Cc2cccc(Oc3ccccc3)c2)CC1
inactive: Potency (SKOV3) | Potency (Tov-21-G) | Potency (Tov112D)

CC(=O)NCCc1c[nH]c2ccccc12
inactive: Potency (SKOV3) | Potency (Tov-21-G) | Potency (Tov112D)

O=C1C=CC[C@@H]2[C@H]3CCCN4CCC[C@@H](CN12)[C@@H]34
inactive: Potency (SKOV3) | Potency (Tov-21-G) | Potency (Tov112D)

O=[N+]([O-])c1ccc([As](=O)(O)O)cc1
inactive: Potency (SKOV3) | Potency (Tov-21-G) | Potency (Tov112D) | Potency [1] | Potency (astro)

COC(=O)c1cncn1C(C)c1ccccc1 (centres undefined)
inactive: Potency (SKOV3) | Potency (Tov-21-G) | Potency (Tov112D) | Potency [1] | Potency (astro)

CCC(=O)O[C@@H]1C=C2CCC3C(CCC4(C)C3CC[C@@H]4OC(=O)CC)C2CC1 (some centres undefined)
inactive: Potency (SKOV3) | Potency (Tov-21-G) | Potency (Tov112D)

CCNC(=O)CC1N=C(c2ccc(Cl)cc2)c2cc(OC)ccc2-n2c(C)nnc21 (centres undefined)
inactive: Potency (Tov-21-G) | Potency (Tov112D)
inactive and 15.8 µM (active): Potency (SKOV3)

CC(=O)N(C)c1cccc(-c2ccnc3c(C(=O)c4cccs4)cnn23)c1
inactive: Potency (SKOV3) | Potency (Tov-21-G) | Potency (Tov112D)

CCc1c(C(=O)C(N)=O)c2c(OCC(=O)O)cccc2n1Cc1ccccc1
inactive: Potency (SKOV3) | Potency (Tov-21-G) | Potency (Tov112D)

O=C1C(I)=CC(=C(c2cc(I)c(O)c(I)c2)c2ccccc2C(=O)O)C=C1I
inactive: Potency (SKOV3) | Potency (Tov-21-G) | Potency (Tov112D) | Potency [1]

COCCOCCO
inactive: Potency (SKOV3) | Potency (Tov-21-G) | Potency (Tov112D) | Potency [1]

CCOC(=O)Nc1ccc(NCc2ccc(F)cc2)cc1N
inactive: Potency (SKOV3) | Potency (Tov-21-G) | Potency (Tov112D)

O=C(N[C@H]1CN2CCC1CC2)c1ccc(Cl)cc1
inactive: Potency (SKOV3) | Potency (Tov-21-G) | Potency (Tov112D)

CC(C)NCC(O)c1ccc([N+](=O)[O-])cc1 (centres undefined)
inactive: Potency (SKOV3) | Potency (Tov-21-G) | Potency (Tov112D) | Potency [1] | Potency (astro)

CCN1CCN(C(=O)Cc2ccc(Nc3ncc(F)c(Nc4ccc(C(=O)Nc5ccccc5Cl)cc4)n3)cc2)CC1
active: Potency ([3]; HiBiT) 14 µM

CN[C@@H]1C[C@@H](c2ccc(Cl)c(Cl)c2)c2ccccc21
inactive: activity change, negative = inhibition ([3]; HiBiT) -7.12%

CCCCCC[C@H]1C(=O)O[C@H](C)[C@H](NC(=O)c2cccc(NC=O)c2O)C(=O)O[C@@H](C)[C@@H]1OC(=O)CC(C)C
inactive: activity change, negative = inhibition ([3]; HiBiT) -17.2%

O=c1[nH]c2ccc(Cl)cc2c(N[C@@H]2CN3CCC2CC3)c1-c1nc2ccccc2[nH]1
active: Potency ([3]; Viability) 17.6 µM

COc1ccc2c(c[n+](C)c3c4cc5c(cc4ccc23)OCO5)c1OC
active: Potency ([3]; Viability) 8.83 µM
